The results in this text go back to PubChem BioAssay (NCI).

Among the test systems are DU-145 prostate; MALME-3M melanoma; MDA-MB-231 breast; RXF 393 renal; SF-268 CNS; SF-295 CNS; SF-539 CNS; UACC-257 melanoma; K-562 leukemia; M14 melanoma.
Holding throughout (assay): NCI-60 one-dose screen, 48 h (100 = growth as untreated, 0 = no growth, -100 = all killed)
What all share (conditions): 10 µM

Compounds without any hit were thinned out: in the full panel of roughly 83,000, 20% have a hit.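 48-hour exposure, single concentration, 96-well plates; percent growth endpoint where 0 means no net growth. Active: below 10.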 Values without a mark were called inactive. The source made the active and inactive calls.

Turning to `CCN1CCN(c2ccc(NC(=O)Nc3ccc4c(c3F)CCN4c3ccnc(C(=O)NC)c3)cc2C(F)(F)F)CC1`, the growth in the test on DU-145 prostate is -91.2% (active); with MALME-3M melanoma it was -94.3% (active); with MDA-MB-231 breast, -88.9% (active); in the test on RXF 393 renal, -93% (active); with SF-268 CNS, -64.2% (active); with SF-295 CNS it was -74.1% (active). In addition, the results for the growth in the test with SF-539 CNS and in the test on UACC-257 melanoma were -100% (active) and 99.3%, respectively.
As for `Cc1ccc(C(=O)Nc2ccc(-n3c(C)nc4c(cnn4-c4ccccc4)c3=O)cc2)cc1`, the growth in the test with DU-145 prostate was 84.9%; in the test on K-562 leukemia it was 31.2%; in the test on MALME-3M melanoma it was 67.7%; in the test on RXF 393 renal, 87.9%; in the test with SF-268 CNS, 96.3%; in the test on SF-295 CNS, 50.6%. Also, the values for the growth with SF-539 CNS, in the test on UACC-257 melanoma and in the test with M14 melanoma were 81.4%, 42% and 73.2%, respectively.
Consider `COc1ccc2nc(Cl)c(-c3cc(-c4ccccc4)nc(=S)[nH]3)cc2c1`, for which the growth with DU-145 prostate was 72.6%; with K-562 leukemia it was 24.8%; with MALME-3M melanoma, 45.3%; with RXF 393 renal it was 46.2%; with SF-268 CNS, 67.9%; in the test with SF-295 CNS, 50.9%. For the same compound, the growth was 63.5% in the test with SF-539 CNS, 38.2% in the test on UACC-257 melanoma and 16.5% with M14 melanoma.
As for `O=C(NCCCCC(c1ccc(F)cc1)c1ccc(F)cc1)NCCCc1cccnc1`, the growth is 22% with DU-145 prostate; -13% (active) in the test with MALME-3M melanoma; 44.8% with MDA-MB-231 breast; 30.8% in the test with RXF 393 renal; 52.4% with SF-268 CNS; 18.5% in the test on SF-295 CNS. Moreover, the figures for the growth in the test on SF-539 CNS, with UACC-257 melanoma and with M14 melanoma were 0.987% (active), 25.8% and -20.2% (active), respectively.
On to `C=C1CC[C@H](C(=C)C)[C@H]2C=C(C)C(=O)C3=C(C(=O)[C@@](C)(O)C3)[C@H]12`, for which the growth is -45.4% (active) in the test on DU-145 prostate; -79.1% (active) in the test on MALME-3M melanoma; -70.1% (active) in the test with MDA-MB-231 breast; -82.7% (active) in the test with RXF 393 renal; -50.1% (active) with SF-268 CNS; -86.4% (active) with SF-295 CNS. Besides, the growth with SF-539 CNS is -98.4% (active); with UACC-257 melanoma it was -97.3% (active); in the test on M14 melanoma it was -30.3% (active).
With `COc1ccc2[nH]c(O)c(N=NC(=O)COc3ccc(NC(=O)Nc4ccc(Cl)c(Cl)c4)cc3)c2c1`, the growth with DU-145 prostate is -60.3% (active); in the test on MALME-3M melanoma, -79.6% (active); in the test on MDA-MB-231 breast, -89.7% (active); with RXF 393 renal, -87.5% (active); with SF-268 CNS, 64.1%; in the test on SF-295 CNS, -45.5% (active). Besides, the growth in the test with SF-539 CNS is -97.5% (active); with UACC-257 melanoma it was 11.3%; in the test on M14 melanoma it was -42.2% (active).
On to `C=CC(=O)Nc1nc(-c2cccc(NS(=O)(=O)c3cccc4c(N(C)C)cccc34)c2)cs1`, for which the growth in the test with DU-145 prostate is 3.39% (active); with MALME-3M melanoma, -76.1% (active); in the test with MDA-MB-231 breast it was -63.8% (active); with RXF 393 renal, -98.7% (active); in the test with SF-268 CNS, 0.14% (active); in the test with SF-295 CNS, 37.8%. The growth in the test with SF-539 CNS is -100% (active); with UACC-257 melanoma, -29.3% (active); in the test on M14 melanoma it was -78.7% (active).
As to `CN1CCN(c2ccc(Nc3nc(NCCCNC(=O)c4ccc(Cl)cc4)c4sccc4n3)cc2)CC1`, the growth with DU-145 prostate was 84.2%; in the test on MALME-3M melanoma, 72.6%; in the test on MDA-MB-231 breast, 61.1%; with RXF 393 renal, 37.6%; in the test on SF-268 CNS it was 77%; in the test on SF-295 CNS it was 98%. Besides, the results for the growth with SF-539 CNS, in the test on UACC-257 melanoma and in the test on M14 melanoma were 18.7%, 71.9% and 68.6%, respectively.
For `CN1CCN(c2ccc(Nc3nc(NCCNC(=O)c4ccc(C(F)(F)F)cc4)c4sccc4n3)cc2)CC1`, the growth was 45.7% in the test on DU-145 prostate; -100% (active) in the test with MALME-3M melanoma; -36.1% (active) in the test with MDA-MB-231 breast; -82.2% (active) in the test with RXF 393 renal; 21.8% with SF-268 CNS; -62.7% (active) in the test with SF-295 CNS. Besides, the growth in the test on SF-539 CNS was -99.7% (active); in the test with UACC-257 melanoma, -93.4% (active); with M14 melanoma, -54.4% (active).
`Cc1ccc(C(C)C)cc1NC(=O)c1ccccc1O`: the growth in the test on DU-145 prostate is 63.3%; in the test with MALME-3M melanoma, 9.96% (active); with MDA-MB-231 breast, 65.1%; in the test on RXF 393 renal, 57.3%; with SF-268 CNS, 55.2%; in the test on SF-295 CNS, 61.8%. The growth was 49.5% in the test with SF-539 CNS, 29% with UACC-257 melanoma and 43.2% in the test with M14 melanoma.
For `CCN1CCN(c2ccc(NC(=O)Nc3ccc(-c4cc(C(=O)NC(C)C)c5ncccc5n4)cc3)cc2C(F)(F)F)CC1`, the growth in the test with DU-145 prostate is -54.9% (active); in the test with MALME-3M melanoma, -97.5% (active); in the test on MDA-MB-231 breast, -91.9% (active); in the test on RXF 393 renal it was -96% (active); with SF-268 CNS, -16.3% (active); in the test on SF-295 CNS, -92.4% (active). Also, the results for the growth in the test with SF-539 CNS, in the test on UACC-257 melanoma and with M14 melanoma were -98.9% (active), -95.6% (active) and -88.4% (active), respectively.
In the case of `O=C1CCC(N2Cc3c(C#CCCCNC(=O)c4ccc(NC(=O)[C@@H]5NC6(CCCCC6)[C@@]6(C(=O)Nc7cc(Cl)ccc76)[C@H]5c5cccc(Cl)c5F)cc4)cccc3C2=O)C(=O)N1` (stereo not given in full), the growth in the test on DU-145 prostate is 82.1%; in the test on MALME-3M melanoma, 17.7%; with MDA-MB-231 breast it was 52%; in the test on RXF 393 renal it was 46.3%; in the test with SF-268 CNS it was 70.3%; with SF-295 CNS, 54.8%. Further, the growth in the test on SF-539 CNS was 35.1%; in the test with UACC-257 melanoma it was 60.5%; with M14 melanoma, 50.1%.
Regarding `CCOC(=O)C1=C(N)N(c2ccc(Cl)cc2)C2=C(C(=O)CC(C)(C)C2)C1c1ccc(N2CCOCC2)cc1` (stereo not given), the growth in the test on DU-145 prostate is 99%; in the test on MALME-3M melanoma it was 93.9%; in the test on MDA-MB-231 breast, 87.3%; in the test with RXF 393 renal, 98.6%; in the test with SF-268 CNS, 89.7%; in the test on SF-295 CNS it was 89.3%. In addition, the growth is 100% with SF-539 CNS, 106% with UACC-257 melanoma and 103% in the test on M14 melanoma.
`CC(C)C(=O)Nc1ccc(C(=O)NC(=S)Nc2ccc(C(=O)O)cc2)cc1`: the growth in the test on DU-145 prostate is 110%; in the test with MALME-3M melanoma, 97%; with MDA-MB-231 breast, 104%; in the test on RXF 393 renal, 111%; in the test with SF-268 CNS it was 93.9%; with SF-295 CNS it was 95.3%. For the same compound, the growth in the test on SF-539 CNS is 95.3%; in the test on UACC-257 melanoma it was 128%; with M14 melanoma, 105%.
As for `COc1cc(Cn2c(C(F)(F)F)cc3c(Cl)ncnc32)ccn1`, the growth in the test on DU-145 prostate is -100% (active); in the test on MALME-3M melanoma, 71.2%; in the test with MDA-MB-231 breast, 10.7%; in the test with RXF 393 renal it was 32.9%; in the test on SF-268 CNS it was -11% (active); with SF-295 CNS it was 95%. Also, the growth in the test with SF-539 CNS was 59.9%; in the test on UACC-257 melanoma it was 30.1%; with M14 melanoma, -25.6% (active).
For `C[C@H]1[C@H](C)CC[C@]2(COC(=O)CCC(=O)NCC#CCN3CCNCC3)CC[C@]3(C)C(=CC[C@@H]4[C@@]5(C)CCCNC(C)(C)[C@@H]5CC[C@]43C)[C@H]12`, the growth with DU-145 prostate was 74.4%; with MALME-3M melanoma, -38.7% (active); with MDA-MB-231 breast, 43.4%; with RXF 393 renal, 50.3%; in the test with SF-268 CNS, 77.1%; in the test with SF-295 CNS, 28.1%. For the same compound, the growth in the test with SF-539 CNS is 41.9%; with UACC-257 melanoma it was 26.3%; with M14 melanoma, -16.7% (active).
Take `Cc1ccc(S(=O)(=O)c2nc(-c3ccccc3)oc2S(=O)(=O)CC(=O)N2CCCC2)cc1`: the growth in the test on DU-145 prostate was -98.5% (active); with MALME-3M melanoma, -94.9% (active); with MDA-MB-231 breast, -94.8% (active); with RXF 393 renal, -93.8% (active); with SF-268 CNS it was -0.601% (active); with SF-295 CNS, 70.3%. In addition, the growth with SF-539 CNS is -100% (active); in the test with UACC-257 melanoma, -92.2% (active); in the test on M14 melanoma, -48.3% (active).
On to `C#CCNC(=O)[C@]12CCC(C)(C)C[C@H]1C1=CC[C@@H]3[C@@](C)(CCC#N)[C@H](C(=C)C)CC[C@@]3(C)[C@]1(C)CC2`, for which the growth is 91.4% in the test with DU-145 prostate; 75.9% in the test on MALME-3M melanoma; 39.6% in the test on MDA-MB-231 breast; 66.8% in the test with RXF 393 renal; 86.2% in the test with SF-268 CNS; 38.2% in the test with SF-295 CNS. Also, the results for the growth in the test with SF-539 CNS, with UACC-257 melanoma and in the test on M14 melanoma were 83.4%, 54.4% and 76.3%, respectively.
As for `COc1ccc(-c2nc(S(=O)(=O)c3ccc(C)cc3)c(S(C)(=O)=O)o2)cc1`, the growth with DU-145 prostate was -99.1% (active); in the test with MALME-3M melanoma, -95.5% (active); in the test on MDA-MB-231 breast, -92.4% (active); in the test with RXF 393 renal, -95.1% (active); in the test on SF-268 CNS, -37% (active); with SF-295 CNS it was 78.4%. Besides, the growth in the test with SF-539 CNS was -100% (active); in the test with UACC-257 melanoma it was -84.6% (active); in the test with M14 melanoma, -31.9% (active).
